Source: PubChem BioAssay (NCI)
The panel holds about 83,000 compounds, 20% with a hit somewhere; the sample as a whole holds those more often.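 96-well plates, one dose, 48 hours. Percent growth reported; active if below 10.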 A number with no mark means an inactive call. Active and inactive are the calls of the source.

Legend:
Assay in all cases: NCI-60 one-dose screen, 48 h (100 = growth as untreated, 0 = no growth, -100 = all killed)
[1] = system: NCI-H23 lung; settings: 10 µM unless noted
[2] = system: NCI-H322M lung; settings: 10 µM unless noted
[3] = system: HOP-62 NSCLC; settings: 10 µM unless noted
[4] = system: NCI-H460 lung; settings: 10 µM unless noted
[5] = system: A549/ATCC NSCLC; settings: 10 µM unless noted
[6] = system: 786-0 renal; settings: 10 µM unless noted
[7] = system: COLO 205 colon; settings: 10 µM unless noted
[8] = system: DU-145 prostate; settings: 10 µM unless noted
[9] = system: K-562 leukemia; settings: 10 µM unless noted
[10] = system: MALME-3M melanoma; settings: 10 µM unless noted
[11] = system: MDA-MB-231 breast; settings: 10 µM unless noted
[12] = system: RXF 393 renal; settings: 10 µM unless noted
[13] = system: SF-268 CNS; settings: 10 µM unless noted
[14] = system: SF-295 CNS; settings: 10 µM unless noted
[15] = system: SF-539 CNS; settings: 10 µM unless noted
[16] = system: UACC-257 melanoma; settings: 10 µM unless noted
[17] = system: M14 melanoma; settings: 10 µM unless noted
[18] = system: HOP-92 NSCLC; settings: 10 µM unless noted
[19] = system: NCI-H522 lung; settings: 10 µM
[20] = system: NCI-H226 lung; settings: 10 µM unless noted

Row | Compound | growth [1] | growth [2] | growth [3] | growth [4] | growth [5] | growth [6] | growth [7] | growth [8] | growth [9] | growth [10] | growth [11] | growth [12] | growth [13] | growth [14] | growth [15] | growth [16] | growth [17] | growth [18] | growth [19] | growth [20]
1 | [N-]=[N+]=NCc1ncc(-c2ccc(C(F)(F)F)cc2)c(NC2CCCCCC2)n1 | 66.1% [50 µM] | 89.5% [50 µM] | 87% [50 µM] | 58.4% [50 µM] | 59.4% [50 µM] | 68.7% [50 µM] | 87.2% [50 µM] | 73.4% [50 µM] | 34.5% [50 µM] | 85% [50 µM] | 73% [50 µM] | 87.7% [50 µM] | 75.5% [50 µM] | 49.9% [50 µM] | 82.2% [50 µM] | 89.3% [50 µM] | 74.6% [50 µM] |  |  | 
2 | CC(=O)Nc1cc2c3c(cccc3c1)-c1ccccc1-2 | 89.1% | 79.9% |  |  | 34% | 50.4% | 107% | 97.7% | 71.9% |  | 67.5% | 92.4% | 39% | 92.9% | 39.7% | 88.8% | 99.6% | 78.9% |  | 
3 | CC(C)C[C@H](NC(=O)/C=C/Cn1ccc2ccccc2c1=O)B(O)O | 56.3% | 85.4% | 44.8% | 84.6% | 69% | 55.1% | 49.7% | 40.6% | 35.8% | -30% (active) | 35.1% | 8.46% (active) | 24.6% | 26.8% | 15.1% | 43.2% | 21.1% | 99.7% |  | 
4 | O=C(COc1ccc(/C=C2\Oc3ccc4ccccc4c3C2=O)cc1)c1ccc([N+](=O)[O-])cc1 | 96.5% | 99.9% | 118% |  |  | 103% | 134% |  | 79.4% | 85.8% | 94.9% |  | 96.9% | 105% | 65.6% | 94% | 92.8% | 96.7% | 49% | 
5 | O=C1Nc2ccc(Cl)cc2[C@@](C#CC2CC2)(C(F)(F)F)O1 | 87.8% | 80.9% | 104% | 102% | 70.7% | 96.6% | 127% | 104% | 67.3% | 93.4% | 86.5% |  | 117% | 82% | 104% | 79.9% | 86.2% | 93.2% |  | 
6 | COc1ccc(C2=NN(C(N)=S)C(c3ccc4c(c3)OCO4)C2)cc1 (stereo not given) | 26.7% | 25.6% | 46.7% | 42.6% | 58.6% | 30.6% | 56.5% | -3.99% (active) | 5.68% (active) |  | 48.7% | 48.5% | 21.5% | -9.16% (active) | 21.4% | 38% | 21.6% |  |  | 
7 | COc1cc(C2CC(c3ccc(C)cc3)=NN2C=O)ccc1OCCN(C)C (stereo not given) | 106% | 94.3% |  |  | 84.6% | 101% | 95.8% | 105% | 83% | 83.1% | 97.2% | 79.8% | 89.8% | 97.4% | 89.5% | 92.9% | 96.8% | 77.7% |  | 86.4%
8 | CC(=O)c1nn(-c2ccccc2)c(=Nc2ccccc2)cc1C | 107% | 103% | 91.7% | 101% | 99.7% | 107% | 109% | 107% | 97.3% | 120% | 90.2% | 102% | 114% | 86.9% | 107% |  | 120% | 55.2% |  | 
9 | COc1ccc(C(=O)/C=C/c2cccc(Nc3ccnc4cc(Cl)ccc34)c2)cc1 | 43.2% | 49.6% | 18.8% | 31.6% | 29.4% | -35.4% (active) | 45.1% | 37% | 21% | 44% | 13.7% | 41.7% | 39% | 30.6% | 28.4% | 37.8% | 23.2% | 29.1% |  | 
10 | COC(=O)c1cc2c(/C=C3/NC(=S)NC3=O)coc2n1C | 103% | 87.1% |  |  | 104% | 98.2% | 97.7% | 134% | 95.6% | 58.4% | 82.2% | 38.4% | 37.7% | 45.2% | 82.2% | 107% |  | -38.5% (active) |  | 110%
11 | O=c1[nH]c(N2CCC(Cc3ccccc3)CC2)nc2sc3c(c12)CCCC3 | 95.9% | 97.1% | 94.5% | 102% | 77.5% | 105% | 105% | 107% | 110% | 102% | 106% | 104% | 95.2% | 94.6% | 105% | 85.4% | 100% | 91.2% |  | 
12 | Cc1cc2c(cc1C)[n+](Cc1ccc3ccccc3n1)cn2Cc1ccc2ccccc2n1 | 1.58% (active) | 36% | 4.38% (active) | 0.342% (active) | 30.4% | 11.2% | -61.5% (active) | 24.1% | -0.971% (active) | -28% (active) | -7.81% (active) | -6.38% (active) | 16.8% | 5.16% (active) | 14.8% | -16.6% (active) | -13.3% (active) | -27.3% (active) |  | 
13 | Cc1cc(Br)c(C)cc1Br | 97.9% | 96.4% | 99.4% | 114% |  | 101% | 110% | 102% | 89.8% | 121% | 111% | 106% | 100% | 89.2% | 103% | 94.4% | 100% | 91.4% | 96% | 
14 | COc1ccc(-c2cc(-c3nnc(SCC(=O)Nc4ccc(C(C)=O)cc4)n3-c3ccccc3)c3ccccc3n2)cc1OC | 96.2% | 102% | 84% | 103% | 94.9% | 97.1% | 98.8% | 110% | 110% | 97.2% | 105% | 115% | 89.9% | 98.7% | 97.4% | 87.1% | 93.7% | 104% |  | 
15 | CC[n+]1c(/C=C/c2ccc(N3CCCC3)cc2)cccc1/C=C/c1ccc(N2CCCC2)cc1 | -67.9% (active) | -86.7% (active) | -54.4% (active) | -84.3% (active) |  | -82.3% (active) | -83.1% (active) | -97.4% (active) | 8.88% (active) | -82.2% (active) | -80.6% (active) | -93.7% (active) | -90.3% (active) | -76.9% (active) | -87.2% (active) | -92.5% (active) | -65.3% (active) | -73.3% (active) | -83.2% (active) | 
16 | COc1cc(Cl)cc(-c2nn(-c3cccc(NC(=O)c4cc(C(F)(F)F)cc(C(F)(F)F)c4)c3)cc2-c2ccncc2)c1 | 72.1% | 80.3% | 103% |  |  | 80.2% | 88.7% | 78.2% | 38% | 104% | 56.7% | 67.7% | 89.2% | 42.1% | 80% | 79.3% | 67.3% | 46.8% |  | 
17 | CC(=O)N1N=C(c2ccc(Cl)cc2)CC1c1c(C)nn(-c2ccccc2)c1N(C)Cc1ccccc1 (stereo not given) | 78.3% | 91.4% | 74.3% | 79% | 53.5% | 84.7% | 74.9% | 94.5% | 61.9% | 83.1% | 81.1% | 72.7% | 77.8% | 82.7% | 93.8% | 50.4% | 79.9% | 55.2% |  | 
